Compounds without any hit were thinned out: in the full panel of roughly 83,000, 20% have a hit.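 In brief: 96-well plates, 48 h treatment, single concentration, percent growth endpoint.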 Unmarked numbers belong to inactive results. Active and inactive are the calls of the source. Rule for the calls: active = growth percent below 10; inactive = the rest.
Legend:
Test in all cases: NCI-60 one-dose screen, 48 h (100 = growth as untreated, 0 = no growth, -100 = all killed)
Conditions in all cases: 10 µM unless noted
[1] = system: SK-MEL-2 melanoma
[2] = system: EKVX NSCLC
[3] = system: SN12C renal
[4] = system: UO-31 renal
[5] = system: TK-10 renal
[6] = system: ACHN renal
[7] = system: CAKI-1 renal
[8] = system: HL-60(TB) leukemia
[9] = system: CCRF-CEM leukemia
[10] = system: MOLT-4 leukemia
[11] = system: SR leukemia
[12] = system: RPMI-8226 leukemia
[13] = system: OVCAR-8 ovarian
[14] = system: OVCAR-5 ovarian
[15] = system: OVCAR-4 ovarian
[16] = system: SK-OV-3 ovarian
[17] = system: IGROV1 ovarian
[18] = system: OVCAR-3 ovarian
[19] = system: HS 578T breast

Compound	growth [1]	growth [2]	growth [3]	growth [4]	growth [5]	growth [6]	growth [7]	growth [8]	growth [9]	growth [10]	growth [11]	growth [12]	growth [13]	growth [14]	growth [15]	growth [16]	growth [17]	growth [18]	growth [19]
CCCCCCCCCCCCCCCCCC1OC[C@@H](COC(=O)O[C@@H](C(=O)O[C@H]2C[C@@]3(O)[C@@H](OC(=O)c4ccccc4)[C@@H]4[C@]5(OC(C)=O)CO[C@@H]5C[C@H](O)[C@@]4(C)C(=O)[C@H](OC(C)=O)C(=C2C)C3(C)C)[C@@H](NC(=O)c2ccccc2)c2ccccc2)O1 (stereo not given in full)	82.9%	96.9%	72%	93.5%	108%	92.4%	89.3%	35.8%	59.2%	58.7%	47.8%	15.2%	64.8%	53.9%	80.8%	57.9%	50.4%	29.2%	57.3%
CCOC(=O)[C@@H](C)C[C@H](Cc1ccccc1)NC(=O)c1nc([C@@H](C[C@H](C(C)C)N(C)C(=O)[C@@H](NC(=O)[C@H]2CCCCN2C)C(C)C)OC(C)=O)sc1CCOCc1ccccc1	-50.6% (active)	10.8%	-58.9% (active)	-56.3% (active)	-6.54% (active)	-22% (active)	-23.5% (active)	-62.9% (active)	0.263% (active)	-2.06% (active)	-36.9% (active)	-32% (active)	-19.3% (active)	6.59% (active)	14.9%	-3.36% (active)	-4.01% (active)	-53% (active)	-27.9% (active)
CCCOC(=O)N[C@H]1CCc2c(Br)c(OC)c(OC)c(OC)c2-c2ccc(SC)c(=O)cc21	34.2%	40.3%	14.1%	20.7%	43%	27.6%	11.2%	-25.7% (active)	5.05% (active)	10.7%	3.3% (active)	-9.16% (active)	13.4%	36.7%	32.6%	40.8%	10.9%	-16.8% (active)	1.06% (active)
O=[N+]([O-])c1cc([N+](=O)[O-])c(Cl)cc1Cl	-43% (active)	-57.1% (active)	-89% (active)	-93.9% (active)	-92.9% (active)	-91.5% (active)	-81.2% (active)	-40.4% (active)	-36.3% (active)	-21% (active)	-31.3% (active)	-50.2% (active)	-26.8% (active)	-69.1% (active)	-99% (active)	104%		-98% (active)	
C[C@@]12CC=C3c4nc(Nc5cccc(O)c5)sc4CC[C@]3(C)[C@H]1CC[C@]1(C)C(=O)CC[C@@H]21	29.1%	71.4%	46.5%	22.2%	10.2%	5.12% (active)	37.1%	46%	13%	5.52% (active)	3.61% (active)	-13.6% (active)	17.9%	110%	52.1%	37.3%	-12.1% (active)	-3.79% (active)	7.41% (active)
COC(=O)N[C@H]1CCc2c(Br)c(OC)c(OC)c(OC)c2-c2ccc(SC)c(=O)cc21	29.4%	46%	25.1%	18.2%	41.6%	26.7%	13.7%	-43.7% (active)	3.65% (active)	3.15% (active)	-9.73% (active)	-3.46% (active)	14.8%	35.9%	24.7%	33.1%	9.6% (active)	-40.5% (active)	1.22% (active)
O=[N+]([O-])CC(c1ccccc1Cl)c1c(-c2ccccc2)[nH]c2ccccc12 (stereo not given)	27.2%	40.6%	53.4%	45.1%	61.6%	39.7%	24.4%	6.94% (active)	23.6%	30.3%	18.9%		40.4%	69.1%	66.4%	44.1%	33.8%	9.26% (active)	
CN1C(=O)N[C@H]2[C@@H]3NC(=O)c4ccc(Br)n4[C@@H]3C[C@]21O	-55.5% (active)	-17.4% (active)	-14.1% (active)	9.15% (active)	-16.7% (active)	-24.6% (active)	6.74% (active)	-20% (active)	-15% (active)	-9.97% (active)		-23.2% (active)	-12.4% (active)	-2.49% (active)	-13.9% (active)	-2.3% (active)	-13.9% (active)	-28.7% (active)	-28.5% (active)
Cc1ccc2c(C(C[N+](=O)[O-])c3cccs3)c(-c3ccccc3)[nH]c2c1 (stereo not given)	20.7%	35.9%	32%	34.8%	64.7%	33.8%	2.76% (active)	0.431% (active)	15%	16.2%		11.8%	33%	58.8%	38%		31.4%	10.2%	-11.7% (active)
O=C(CCCC1CCCCC1)OCC(Cl)(Cl)Cl	109%	105%	106%	91.1%	98.7%	110%	102%	100%		107%	103%	95.7%	110%	120%	105%	101%	106%	104%	
CC(C)(C)C(=O)OCOP(=O)(NCc1ccccc1)C1CCCN(O)C1=O (stereo not given)	53.7%	67.3%	5.58% (active)	1.82% (active)	68.9%	34.2%	31.9%	52.2%	12.9%	9.06% (active)	9.38% (active)		14.2%	94.5%	19.9%	59.7%	19.4%	-6.7% (active)	14.7%
COC(=O)[C@@H](C)C[C@H](Cc1ccccc1)NC(=O)c1nc([C@@H](C[C@H](C(C)C)N(C)C(=O)[C@@H](NC(=O)[C@H]2CC(=O)CCN2C)C(C)C)OC(C)=O)sc1C(C)C	5.7% (active)	30%	17.5%	29.6%	46.5%	21.9%	34.6%	-36.7% (active)	9.87% (active)	15%	10.9%	-3.35% (active)	8.46% (active)	35.5%	45.8%	29.1%	14.4%	-15.6% (active)	9.66% (active)
O=C(Nc1ccc([N+](=O)[O-])cc1)C(Cl)(Cl)Cl	102%	89.4%	95.3%	87.3%	113%	86.9%	83.3%	108%	101%	107%		106%	100%	95.6%	103%	115%	93.5%	117%	99.8%
CCn1cnc2c(Nc3cccc(Cl)c3)nc(N[C@@H]3CCCC[C@@H]3N)nc21	-1.69% (active)	11.8%	6.96% (active)	-13.3% (active)	13.5%	0.47% (active)	25.1%	-51.6% (active)	2.54% (active)	-10.9% (active)	-32.7% (active)	-33.2% (active)		3.37% (active)	-7.56% (active)	40.1%	5.27% (active)	0.926% (active)	26.9%
C=C1[C@@H](C)[C@H]2[C@H](Cc3ccccc3)NC(=O)[C@]23[C@@H](O)/C=C/[C@@](C)(O)C(=O)[C@@H](C)C/C=C/[C@H]3[C@@H]1O	65.1%	57.2%	66.1%	31.6%	39.6%	45.6%	52.5%	73.4%	48%	61.5%	64.3%	68.4%	69.3%	38.1%	53.7%	38.1%	70.5%		-11.7% (active)
CC(=O)OC[C@]1(C)C=C2C(=O)[C@](C)(O)C3(CC3)C(C)=C2[C@H]1O	-55.1% (active)	-13.7% (active)	-5.94% (active)	-47.3% (active)	-15.3% (active)	-12.4% (active)	1.8% (active)	-12.4% (active)	14.6%	12.2%	9.64% (active)	75.8%	-0.446% (active)	-14.4% (active)	-9.54% (active)	-40.4% (active)	-31.1% (active)	-29.4% (active)	-21.5% (active)
CCn1c2ccccc2c2cc(C(=O)c3cccc4c3CCCN4)ccc21	99.5%	99.3%	93.7%	94.1%	107%	102%	99.3%	110%	120%	104%	95.3%	112%	113%	99%	101%	106%	110%	103%	92.1%
